Assay outcomes: PubChem BioAssay, National Center for Advancing Translational Sciences (NCATS)
D2 ag-1: activates the human D2 dopamine receptor; activation, % at 2 µM; 340,000 tested, 0.53% active; P14416; HEK293 T-REx D2 cells, calcium flux agonist mode;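 active = activation over 3 SD above normal in the single-dose calcium agonist read, cut at about 30% in these data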; also: 0% is about no effect
Target sequence (P14416 whole entry, looked up): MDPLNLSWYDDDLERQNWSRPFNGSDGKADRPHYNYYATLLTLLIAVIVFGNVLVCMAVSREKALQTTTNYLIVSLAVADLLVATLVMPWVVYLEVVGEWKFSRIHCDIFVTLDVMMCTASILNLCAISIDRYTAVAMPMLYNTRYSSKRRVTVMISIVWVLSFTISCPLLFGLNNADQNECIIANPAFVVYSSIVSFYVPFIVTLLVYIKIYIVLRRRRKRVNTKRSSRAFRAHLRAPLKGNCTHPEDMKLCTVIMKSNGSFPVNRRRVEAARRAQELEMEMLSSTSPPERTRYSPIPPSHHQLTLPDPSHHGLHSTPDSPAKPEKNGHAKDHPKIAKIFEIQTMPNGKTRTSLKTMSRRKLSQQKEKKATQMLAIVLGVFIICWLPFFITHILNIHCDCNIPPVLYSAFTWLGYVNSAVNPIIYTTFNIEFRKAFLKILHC
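Agonism is scored from calcium flux in a force-coupled, inducible HEK293 cell line expressing D2, read kinetically for 180 s after compound addition against dopamine controls.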
D2 PAM-1: D2 dopamine receptor (human) potentiation. 340,000 tested, 0.34% active. potentiation, % at 10 µM. AID 485347. HEK293 T-REx D2, calcium flux, EC20 dopamine potentiation. P14416;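 active = potentiation over 3 SD above the plate norm, cut at about 30% in these data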; also: 0% is about no effect
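Tetracycline-induced HEK293 T-REx cells force-coupled to calcium signalling expressed D2; compounds were pin-added after a 10 s baseline, read kinetically 180 s, then an EC20 dopamine challenge followed with a further 180 s calcium read.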
D2 ag-2: activates the human D2 dopamine receptor. P14416. DiscoveRx PathHunter D2 beta-arrestin, luminescence, 90 min; 100% = 57 uM dopamine signal. activation, % (test concentration not listed). 360,000 tested, 0.084% active; in the data active = activation above about 40%; inconclusive = between about 15% and that limit
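Agonist mode: compounds alone added to overnight-plated D2 PathHunter cells for 90 min at 37 C, with 57 uM final dopamine (EC100) defining full response. Beta-arrestin recruitment detected by chemiluminescent reagent, read after 1 h at ambient temperature.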
D2 PAM-2: human D2 receptor positive allosteric modulation | 360,000 tested, 0.23% active | potentiation, % (test concentration not listed) | DiscoveRx D2 beta-arrestin cells, luminescence, 90 min; 100% = 57 uM dopamine signal | P14416; in the data active = potentiation above about 50%; inconclusive = mostly about 30% to 49%
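D2 cells co-treated with compound plus 50 nM dopamine (EC20) for 90 min at 37 deg C to detect potentiation. Beta-arrestin recruitment was read as enzyme-fragment luminescence after 1 h at ambient temperature. Full response was set by 57 uM dopamine.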
D2 antag: D2 dopamine receptor (human) antagonism. 340,000 tested, 2% active. P14416. AID 485344. inhibition, % at 10 µM. HEK293 TREx D2 cells, calcium flux, dopamine EC80; in the data active = inhibition above about 30%; inactive = below that, where a call was filed; also: 0% is about no effect
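Compounds are added to dye-loaded, induced HEK293 T-REx cells coupled to calcium release via D2; after a 3 min kinetic read an EC80 dopamine stimulus is given and fluorescence is recorded for 3 more min.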
The depositor's hits bear a star; ? = inconclusive; nt = no result shown. The list is not random: actives were taken first. Their share in the collection is about 2.4%.

SMILES	D2 ag-1	D2 PAM-1	D2 ag-2	D2 PAM-2	D2 antag
O=c1[nH]c2cc3c(cc2cc1C(c1nnnn1C1CCCC1)N1CCCc2ccccc21)OCCO3 (centres undefined)	1	43*	-2	25	1
CCOC(=O)c1ccccc1NC(=O)CSc1nc2ncccc2[nH]1	nt	4	nt	nt	nt
CC1CCN(CCc2nc3cc(NC(=O)Nc4ccccc4)ccc3n2C)CC1	1	-14	2	-12	-38
CCc1ccc(Oc2c(C(F)(F)F)oc3c(CN4CCN(C)CC4)c(O)ccc3c2=O)cc1	1	-29	nt	nt	nt
O=C1C(=O)N(C2CCN(S(=O)(=O)c3ccccc3)CC2)CCN1Cc1ccccc1	0	3	nt	nt	nt
O=C(CCN1CCCCC1)Nc1cccc(Br)c1	0	-11	-5	-6	55*
Cc1cc(O)c(C(C)C)cc1N=Nc1ccccc1C(=O)O	-1	4	-5	-12	9
COc1ccc(C)cc1NC(=O)CN1CCN(c2ccccc2F)CC1	0	-25	0	-14	-9
COc1ccc(C(=O)NCC(=O)N2CC=C(c3ccccc3)CC2)cc1OC	0	-9	4	-5	-7
Cc1cccc(NC(=O)c2cccc(N3CCCS3(=O)=O)c2)c1	0	-3	nt	nt	nt
COc1ccc(NC(=O)c2cc(-c3ccccc3Cl)on2)cc1	1	-13	-5	-50	4
CCCn1c(C(=O)OC)cc2c1ccn2-c1ccc(F)cc1	1	32*	-3	8	10
CCOc1ccc(NC(=O)Nc2cc(C(C)C)ccc2C)cc1	-1	-23	nt	nt	31*
O=C(CCCN1C(=O)/C(=C\c2cccs2)SC1=S)Nc1ccc(C(=O)O)cc1	nt	nt	-3	-3	nt
Cc1cccc(C)c1OCCN1C(=O)NC(C)(c2ccccc2)C1=O (centres undefined)	1	39*	-5	-6	-8
CCOc1ccc(S(=O)(=O)NCCc2csc(-c3ccc(Cl)cc3)n2)cc1	1	-9	nt	nt	nt
COc1ccc(CN(C(=O)Cc2coc3ccc(C)cc23)C2CCS(=O)(=O)C2)cc1 (centres undefined)	2	3	nt	nt	nt
O=C(NCCc1ccccc1)C1CCN(S(=O)(=O)c2cccc3nsnc23)CC1	-1	2	-1	-19	-14
O=C(CCNS(=O)(=O)c1cccs1)NC1CCN(Cc2ccccc2)CC1	1	-34	0	-12	41*
COc1ccccc1NC(=O)CC12CC3CC(CC(Br)(C3)C1)C2	1	5	1	-4	-2
COc1ccc(OC)c(S(=O)(=O)N2CCN(c3c(C)cccc3C)CC2)c1	0	4	-4	-6	36*
COc1ccc(OC)c(NC(=O)CN2C(=O)CSc3ccc(S(=O)(=O)N4CCCC4)cc32)c1	0	33*	-5	-2	-10
c1ccc(C2=NN(c3ccccc3)CC2)cc1	0	9	-4	-13	4
C/C(=N\NC(=O)c1cccnc1)c1cc(C)oc1C	2	-7	-3	-8	33*
CCOC(=O)c1cc(NC(=O)CN2CCCC2)cc(C(=O)OCC)c1	-2	36*	3	-3	9
SMILES	D2 ag-1	D2 PAM-1	D2 ag-2	D2 PAM-2	D2 antag
Cn1c(SCC(=O)N2CCN(c3ccccc3)CC2)nnc1-c1ccco1	1	-9	-3	-10	2
COc1ccc(NC(C)=O)cc1NC(=O)CN1CCN(S(=O)(=O)c2ccc(C(C)C)cc2)CC1	0	-4	0	-1	38*
O=C(COC(=O)c1ccc([N+](=O)[O-])cc1Cl)NCc1ccco1	0	0	8	7	-5
Cc1nnc(SCC(=O)Nc2nccs2)s1	-1	10	0	7	34*
CC(C)(C)OC(=O)N1CCC(c2c(C(=O)O)cnn2-c2ccccc2Cl)CC1	-1	-2	-2	-13	13
COc1cc([C@H]2[C@@H]3CCCC[C@]3(O)CCN2Cc2ccccc2F)ccc1O	0	12	-5	-14	-3
CCc1ccc(S(=O)(=O)c2nnn(-c3cccc(C)c3)c2N)cc1	3	6	nt	nt	nt
O=C(NCCS(=O)(=O)N1CCN(c2ccccc2)CC1)C1CC(=O)N(c2ccc(F)cc2)C1 (centres undefined)	0	-6	-1	-6	32*
CCN(CC)S(=O)(=O)c1cc(C(=O)OCC(=O)NC2CCCc3ccccc32)ccc1C (centres undefined)	0	4	-3	-17	37*
CCN1C(=O)c2cccc3c(S(=O)(=O)N4CCC(C)CC4)ccc1c23	-1	-4	-3	1	37*
c1ccc(OCCOCCN2CCc3ccccc3C2)cc1	-1	-25	-5	-9	65*
CC1CCN(S(=O)(=O)c2ccc3c(c2)CCN3C(=O)CCC(=O)O)CC1	0	-5	-1	-8	10
CCCNC(=O)C1CCC(CNS(=O)(=O)c2ccc3c(c2)CC(C)N3C(C)=O)CC1 (centres undefined)	2	10	-2	-10	41*
CCOc1cccc2sc(N(CCN(C)C)C(=O)/C=C/c3cccs3)nc12	-1	-23	-3	-32	66*
CCCCCCN1C=CC(=C/C=C(\C#N)C(=O)OCC)C=C1	43*	3	7	-4	8
COc1cccc(N2CCN(C(=O)c3cccn3-c3nnc(N4CCCC4)s3)CC2)c1	-1	-1	nt	nt	nt
CC(=O)C1=C(O)C(=O)N(c2ccc(Br)cn2)C1c1ccccc1[N+](=O)[O-] (centres undefined)	1	1	-3	-6	31*
Nn1c(SCC(=O)Nc2ccccc2F)nnc1C1CCCCC1	0	37*	2	-10	-9
COc1ccc(-n2nc3ccc(NC(=O)c4c(OC)cccc4OC)cc3n2)cc1	0	9	nt	nt	nt
CCOc1ccccc1NC(=O)c1nn(-c2ccc(C)cc2)c(=O)n(C)c1=O	0	-1	nt	nt	nt
Cc1ccc(C)c(OCCCNCc2ccccc2)c1	2	-12	-3	-64	4
CCCCOc1ccc(C(=O)Nc2cccc(-c3nc4cccnc4s3)c2)cc1	2	5	nt	nt	nt
CCc1cccc(CC)c1NC(=O)c1ccccc1	-1	5	-4	-3	21
Cc1sc2ncnc(OCC(=O)N3CC(=O)Nc4ccccc43)c2c1C	-1	32*	-2	-8	-1
CS(=O)(=O)Nc1ccc(C(=O)N2CCN(c3ccccc3F)CC2)cc1	0	-6	-2	-3	63*
CC1=C(C)/C(=N/OC(=O)c2cccc([N+](=O)[O-])c2)C=CC1=O	0	6	?	12	34*
CCOC(=O)c1cc2occc2n1Cc1c(F)cccc1Cl	0	-3	-4	-10	31*
